Test results from PubChem BioAssay AID602440 (Sanford-Burnham Center for Chemical Genomics, 2012).
The whole screen tested about 360,000 compounds, of which about 2,300 (0.64%) were called active. Many of the other results were omitted from the sample, so actives are more common in it than they were. Unmarked numbers belong to inactive results. Rule as the data show it: active = inhibition mostly above about 40% (no sharp cut-off); inactive = mostly below about 27%.

target: Sentrin-specific protease 8 (Homo sapiens) (UniProt Q96LD8); assay: human SENP8 protease inhibitors, primary screen, biochemical, fluorescence, Nedd8 protein substrate, uHTS (AID 602440); details: recombinant SENP8, Nedd8 substrate fluorescence; at 20 µM; hits give high values
Sequence (Q96LD8 whole entry, looked up): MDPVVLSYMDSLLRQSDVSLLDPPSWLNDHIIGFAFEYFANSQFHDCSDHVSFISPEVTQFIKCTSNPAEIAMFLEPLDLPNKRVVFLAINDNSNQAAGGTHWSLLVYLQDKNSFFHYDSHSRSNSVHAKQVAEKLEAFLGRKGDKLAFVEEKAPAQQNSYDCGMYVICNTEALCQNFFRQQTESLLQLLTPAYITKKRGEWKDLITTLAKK

| SMILES | inhibition |
| --- | --- |
| O=C1c2ccccc2C(=O)C1C(=O)C1CC1 | 37.6% (active) |
| O=C(c1cc2cc(Br)cc(Br)c2oc1=O)N1CCOCC1 | -4.2% |
| COc1ccc(C2=NOC(C(=O)NCc3ccco3)C2)cc1OC (stereo not drawn) | 7.1% |
| CN(C)C(=O)c1ccc(NC(=O)c2ccccc2-c2ccccc2)cc1 | 4.2% |
| CCOC(=O)C1CCCN(C(=O)c2ccc(C)c(F)c2)CC1 (stereo not drawn) | 40.6% (active) |
| COC(=O)[C@]12CCCCC=C1N(Cc1ccc3c(c1)OCO3)C(=O)[C@H](CC(=O)NCc1cccs1)C2 | 19.5% |
| CC(C)(C)CN1CCNC(=O)C1CC(=O)NC1Cc2ccccc2C1 (stereo not drawn) | -47.4% |
| COc1ccc(CNC(=O)CN(C(=O)c2csnn2)c2cnc3ccccc3c2)cc1 | -222% |
| COc1cccc(N(CC(=O)NCCSc2ccccn2)S(C)(=O)=O)c1 | 40.3% (active) |
| COc1ccc(C(=O)OCC(=O)Nc2cc(C)on2)cc1F | 10.9% |
| O=C(CCC1CCCC1)N=C1SC2CS(=O)(=O)CC2N1Cc1ccccc1 (stereo not drawn) | 8.9% |
| NC(=O)C1CCN(CC(O)CSc2ccc(F)cc2)CC1 (stereo not drawn) | 17% |
| Cc1ccccc1N1CCN(S(=O)(=O)c2ccc3ccccc3c2)CC1 | 12.3% |
| COc1ccc(CCNC(=O)COC(=O)C2CC2C)cc1 (stereo not drawn) | 9.7% |
| CCCCNCCS(=O)(=O)NCc1ccccc1 | 61.4% (active) |
| CCOC(=O)c1ccc(N2C(=O)CC(N3CCN(C(=O)c4ccccc4)CC3)C2=O)cc1 (stereo not drawn) | 2.8% |
| CC(C)(C)c1cc(P(=O)(c2ccccc2)c2ccccc2)ccc1O | 20.7% |
| Nc1c(C(=O)c2cccs2)sc2nsc(SCCN3CCCCC3)c12 | 16.8% |
| Cc1cc(NC(=O)COC(=O)COc2ccc(Cl)cc2C)c([N+](=O)[O-])cc1C | 7.4% |
| CC(C)[C@H](NC(=O)OCc1ccccc1)C(=O)OCc1ccccc1 | 5.8% |

| SMILES | inhibition |
| --- | --- |
| CCOC(=O)/C(=N\Nc1ccccc1[N+](=O)[O-])c1csc(Nc2ccccc2)n1 | 52.3% (active) |
| O=c1ccn([C@@H]2O[C@H](CNS(=O)(=O)c3cc4ccccc4s3)[C@@H](O)[C@H]2O)c(=O)[nH]1 | 7.7% |
| CCc1ccccc1NC(=O)NCCN1CCCCC1 | 12.7% |
| Cc1ccc(S(=O)(=O)NC(=O)COc2ccccc2C)cc1 | 12.8% |
| O=C(COC(=O)c1ccc([N+](=O)[O-])o1)NC12CC3CC(CC(C3)C1)C2 | 35.1% (active) |
| CCN1N=C(c2ccccc2)CCC1=O | 8.8% |
| Cc1cc(F)ccc1NC(=S)NCCc1ccccc1 | 8% |
| COc1cccc(-c2nn(-c3ccccc3)cc2/C=C(\C#N)C(=O)NCCCn2ccnc2)c1 | -266% |
| CCC(C)NC(=O)c1ccc(NC(=O)CC2SC(N3CCCCC3)=NC2=O)cc1 (stereo not drawn) | 0.4% |
| O=C(COc1ccccc1)N1CCc2ccccc2C1 | 42.5% (active) |
| CCOC(=O)CNC(=O)N1c2ccccc2Sc2ccccc21 | 47.5% (active) |
| CCOc1ccc(S(=O)(=O)N2CCN=C2Cc2ccccc2)cc1C | 23.3% |
| COc1ccc(C(=O)NC(=S)N2CCCCC2c2cccnc2)cc1OC (stereo not drawn) | 8.4% |
| COc1cccc(CCNC(=O)COc2cccc3c2OC(C)(C)C3)c1 | 20.6% |
| CC(C)CC[n+]1ccn(C2=C([O-])c3ccccc3C(=O)/C2=N\S(=O)(=O)c2ccccc2)c1 | 54% (active) |
| COC(=O)Cn1c(=NC(=O)c2cc(OC)c(OC)c(OC)c2)sc2cc(OC)ccc21 | -398% |
| COc1ccc2c(C(=O)c3ccc(C)cc3)n(CCC(N)=O)[n+]([O-])c2c1 | 2.6% |
| O=C(NCc1ccco1)/C(=C/c1cccc([N+](=O)[O-])c1)NC(=O)c1ccco1 | 15.2% |
| Cc1ccc(Nc2nc(CSc3nnc(-c4ccncc4)n3-c3ccccc3C)cs2)cc1 | 11.2% |
| COc1ccc(C(=O)Oc2ccc(-c3nnco3)cc2)cc1S(=O)(=O)N1CCOCC1 | 20.2% |

| SMILES | inhibition |
| --- | --- |
| CC1CCN(c2ccc3c(c2)S(=O)(=O)c2cc(C(=O)O)ccc2C3=O)CC1 | -15.6% |
| O=C(c1c(F)cccc1Cl)N1CCN(S(=O)(=O)c2ccc3c(c2)OCCCO3)CC1 | 5.8% |
| CC(=O)NC(CC(=O)O)c1ccc(F)cc1 (stereo not drawn) | -2% |
| O=[N+]([O-])c1ccc(N2CCN(S(=O)(=O)c3ccc4ccccc4c3)CC2)cc1NCc1ccco1 | 28.5% |
| O=C(CCNC(=O)c1ccc([N+](=O)[O-])cc1)NC1CCCCC1 | 15.8% |
| CC(=O)c1cnc(SCCN2C(=O)c3ccccc3C2=O)nc1C | 9.5% |
| C/C(=N/NC(=O)c1ccc(Br)o1)c1ccc(C)o1 | -3.6% |
| O=[N+]([O-])c1ccc(N2CCN(S(=O)(=O)c3ccccc3)CC2)cc1N1CCc2ccccc2C1 | -132% |
| c1coc(-c2nc3nc4ccccc4n3nc2-c2ccco2)c1 | 106% (active) |
| CC(=O)NC(CC(=O)Nc1nccs1)c1ccccc1 (stereo not drawn) | 20.4% |
| Cc1ccc(C(=O)c2ccc(N3CCN(C)CC3)c([N+](=O)[O-])c2)cc1 | 47.4% (active) |
| CC(=O)N/C(=C\c1ccc(F)cc1)C(=O)NC(Cc1ccccc1)C(=O)O (stereo not drawn) | 2.6% |
| O=C(O)CC1S/C(=N\N=C/c2ccccc2O)N(c2ccc(O)cc2)C1=O (stereo not drawn) | -14.4% |
| CN(CC(=O)Nc1ccc(F)cc1)C(=O)c1ccc(-c2ccc(Cl)cc2)o1 | -23.1% |
| CCCN1C(=O)C(Cc2nc3ccccc3c(=O)n2-c2ccccc2)c2cc(C)ccc21 (stereo not drawn) | 12.4% |
| COc1ccc2c(Cl)c(-c3nnco3)sc2c1 | -37.1% |
| COC(=O)CNC(=O)c1ccc2c(c1)S(=O)(=O)c1ccccc1C2=O | 23.2% |
| CS(=O)(=O)N(CC(=O)N1CCc2ccccc2C1)c1ccc(Br)cc1 | 6.5% |
